From the supplement of paper PMC4466140

Assays:
Assay in all cases: SPOT peptide array binding signal intensity (averaged, normalized) (arbitrary units (background-subtracted, floor 0; scale differs between SH3 domains)); higher = stronger binding of the SH3 domain to the peptide
AgAbp1 = target: AgAbp1
In short: (§1)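 Binding signal is given in arbitrary units that differ between domains and is the normalized, background-subtracted spot intensity averaged across replicates. Each GST-SH3 fusion from one of four yeast species was made in E. coli BL21(DE3), purified on glutathione Sepharose and incubated at 10 μg/ml overnight at 4°C on cellulose-bound synthetic 15-mer peptides in which cysteines were replaced by serines. Detection used anti-GST antibody, an HRP anti-mouse secondary and luminol, followed by imaging and Genespotter quantification.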

AgBbc1 = target: AgBbc1
In short: as §1

AgBem1-D1 = target: AgBem1-D1
In short: as §1

AgBzz1-D1 = target: AgBzz1-D1
In short: as §1

AgBzz1-D2 = target: AgBzz1-D2
In short: as §1

AgCyk3 = target: AgCyk3
In short: as §1

AgFus1 = target: AgFus1
In short: as §1

AgHof1 = target: AgHof1
In short: as §1

AgHse1 = target: AgHse1
In short: as §1

AgLsb1 = target: AgLsb1
In short: as §1

AgLsb4 = target: AgLsb4
In short: as §1

AgMyo5 = target: AgMyo5
In short: as §1

AgNbp2 = target: AgNbp2
In short: as §1

AgRvs167 = target: AgRvs167
In short: as §1

AgSho1 = target: AgSho1
In short: as §1

AgSla1-D1-D2 = target: AgSla1-D1-D2
In short: as §1

AgSla1-D3 = target: AgSla1-D3
In short: as §1

CaAbp1-D1 = target: CaAbp1-D1
In short: as §1

CaAbp1-D2 = target: CaAbp1-D2
In short: as §1

CaBbc1 = target: CaBbc1
In short: as §1

CaBem1-D1 = target: CaBem1-D1
In short: as §1

CaBzz1-D1 = target: CaBzz1-D1
In short: as §1

CaBzz1-D2 = target: CaBzz1-D2
In short: as §1

CaCyk3 = target: CaCyk3
In short: as §1

CaFus1 = target: CaFus1
In short: as §1

CaHof1 = target: CaHof1
In short: as §1

CaHse1 = target: CaHse1
In short: as §1

CaLsb1 = target: CaLsb1
In short: as §1

CaLsb4 = target: CaLsb4
In short: as §1

CaMyo5 = target: CaMyo5
In short: as §1

CaNbp2 = target: CaNbp2
In short: as §1

CaRvs167 = target: CaRvs167
In short: as §1

CaRvs167-3 = target: CaRvs167-3
In short: as §1

CaSho1 = target: CaSho1
In short: as §1

CaSla1-D1-D2 = target: CaSla1-D1-D2
In short: as §1

CaSla1-D3 = target: CaSla1-D3
In short: as §1

ScAbp1 = target: ScAbp1
In short: as §1

ScBbc1 = target: ScBbc1
In short: as §1

ScBem1-D1 = target: ScBem1-D1
In short: as §1

ScBzz1-D1 = target: ScBzz1-D1
In short: as §1

ScBzz1-D2 = target: ScBzz1-D2
In short: as §1

ScCyk3 = target: ScCyk3
In short: as §1

ScFus1 = target: ScFus1
In short: as §1

ScHof1 = target: ScHof1
In short: as §1

ScHse1 = target: ScHse1
In short: as §1

ScLsb1 = target: ScLsb1
In short: as §1

ScLsb2 = target: ScLsb2
In short: as §1

ScLsb3 = target: ScLsb3
In short: as §1

ScLsb4 = target: ScLsb4
In short: as §1

ScMyo3 = target: ScMyo3
In short: as §1

ScMyo5 = target: ScMyo5
In short: as §1

ScNbp2 = target: ScNbp2
In short: as §1

ScPex13 = target: ScPex13
In short: as §1

ScRvs167 = target: ScRvs167
In short: as §1

ScSho1 = target: ScSho1
In short: as §1

ScSla1-D1-D2 = target: ScSla1-D1-D2
In short: as §1

ScSla1-D3 = target: ScSla1-D3
In short: as §1

SpAbp1-D1 = target: SpAbp1-D1
In short: as §1

SpBbc1 = target: SpBbc1
In short: as §1

SpBzz1-D1 = target: SpBzz1-D1
In short: as §1

SpBzz1-D2 = target: SpBzz1-D2
In short: as §1

SpCyk3 = target: SpCyk3
In short: as §1

SpHof1 = target: SpHof1
In short: as §1

SpHof1-2 = target: SpHof1-2
In short: as §1

SpHof1-3 = target: SpHof1-3
In short: as §1

SpHse1 = target: SpHse1
In short: as §1

SpLsb1 = target: SpLsb1
In short: as §1

SpLsb4 = target: SpLsb4
In short: as §1

SpMyo1 = target: SpMyo1
In short: as §1

SpNbp2 = target: SpNbp2
In short: as §1

SpPex13 = target: SpPex13
In short: as §1

SpRvs167 = target: SpRvs167
In short: as §1

SpSla1-D1-D2 = target: SpSla1-D1-D2
In short: as §1

SpSla1-D3 = target: SpSla1-D3
In short: as §1

Binder: TKRKRPARLIFYDSK
- SPOT peptide array binding signal intensity (AgAbp1): 113
- SPOT peptide array binding signal intensity (AgBbc1): 40.2
- SPOT peptide array binding signal intensity (AgBem1-D1): 82
- SPOT peptide array binding signal intensity (AgBzz1-D1): 26
- SPOT peptide array binding signal intensity (AgBzz1-D2): 20
- SPOT peptide array binding signal intensity (AgCyk3): 13.5
- SPOT peptide array binding signal intensity (AgFus1): 436
- SPOT peptide array binding signal intensity (AgHof1): 20.5
- SPOT peptide array binding signal intensity (AgHse1): 696
- SPOT peptide array binding signal intensity (AgLsb1): 3.5
- SPOT peptide array binding signal intensity (AgLsb4): 122
- SPOT peptide array binding signal intensity (AgMyo5): ≤ 0
- SPOT peptide array binding signal intensity (AgNbp2): 236
- SPOT peptide array binding signal intensity (AgRvs167): 3.67
- SPOT peptide array binding signal intensity (AgSho1): 94.5
- SPOT peptide array binding signal intensity (AgSla1-D1-D2): 1050
- SPOT peptide array binding signal intensity (AgSla1-D3): 1.25
- SPOT peptide array binding signal intensity (CaAbp1-D1): 717
- SPOT peptide array binding signal intensity (CaAbp1-D2): 662
- SPOT peptide array binding signal intensity (CaBbc1): 66.5
- SPOT peptide array binding signal intensity (CaBem1-D1): 16
- SPOT peptide array binding signal intensity (CaBzz1-D1): 108
- SPOT peptide array binding signal intensity (CaBzz1-D2): 40.2
- SPOT peptide array binding signal intensity (CaCyk3): 119
- SPOT peptide array binding signal intensity (CaFus1): 876
- SPOT peptide array binding signal intensity (CaHof1): 1.5
- SPOT peptide array binding signal intensity (CaHse1): 36.8
- SPOT peptide array binding signal intensity (CaLsb1): 1.5
- SPOT peptide array binding signal intensity (CaLsb4): 85
- SPOT peptide array binding signal intensity (CaMyo5): 3.5
- SPOT peptide array binding signal intensity (CaNbp2): 450
- SPOT peptide array binding signal intensity (CaRvs167): 19.8
- SPOT peptide array binding signal intensity (CaRvs167-3): 240
- SPOT peptide array binding signal intensity (CaSho1): 605
- SPOT peptide array binding signal intensity (CaSla1-D1-D2): 1
- SPOT peptide array binding signal intensity (CaSla1-D3): 25
- SPOT peptide array binding signal intensity (ScAbp1): 26
- SPOT peptide array binding signal intensity (ScBbc1): 22
- SPOT peptide array binding signal intensity (ScBem1-D1): 22.5
- SPOT peptide array binding signal intensity (ScBzz1-D1): 12
- SPOT peptide array binding signal intensity (ScBzz1-D2): 22
- SPOT peptide array binding signal intensity (ScCyk3): 62
- SPOT peptide array binding signal intensity (ScFus1): 354
- SPOT peptide array binding signal intensity (ScHof1): 0.5
- SPOT peptide array binding signal intensity (ScHse1): 1060
- SPOT peptide array binding signal intensity (ScLsb1): 5.5
- SPOT peptide array binding signal intensity (ScLsb2): 5
- SPOT peptide array binding signal intensity (ScLsb3): 239
- SPOT peptide array binding signal intensity (ScLsb4): 13
- SPOT peptide array binding signal intensity (ScMyo3): 2.5
- SPOT peptide array binding signal intensity (ScMyo5): 3
- SPOT peptide array binding signal intensity (ScNbp2): 975
- SPOT peptide array binding signal intensity (ScPex13): 3.5
- SPOT peptide array binding signal intensity (ScRvs167): 23.8
- SPOT peptide array binding signal intensity (ScSho1): 382
- SPOT peptide array binding signal intensity (ScSla1-D1-D2): 198
- SPOT peptide array binding signal intensity (ScSla1-D3): 13.2
- SPOT peptide array binding signal intensity (SpAbp1-D1): 190
- SPOT peptide array binding signal intensity (SpBbc1): 3
- SPOT peptide array binding signal intensity (SpBzz1-D1): 77.5
- SPOT peptide array binding signal intensity (SpBzz1-D2): 0.75
- SPOT peptide array binding signal intensity (SpCyk3): 8
- SPOT peptide array binding signal intensity (SpHof1): 172
- SPOT peptide array binding signal intensity (SpHof1-2): 27.5
- SPOT peptide array binding signal intensity (SpHof1-3): 380
- SPOT peptide array binding signal intensity (SpHse1): 299
- SPOT peptide array binding signal intensity (SpLsb1): 4
- SPOT peptide array binding signal intensity (SpLsb4): 205
- SPOT peptide array binding signal intensity (SpMyo1): 4.25
- SPOT peptide array binding signal intensity (SpNbp2): 584
- SPOT peptide array binding signal intensity (SpPex13): 11
- SPOT peptide array binding signal intensity (SpRvs167): 4.33
- SPOT peptide array binding signal intensity (SpSla1-D1-D2): 4
- SPOT peptide array binding signal intensity (SpSla1-D3): 7

Binder: FSRRQSMDIPSKNRN
- SPOT peptide array binding signal intensity (CaNbp2): 1460
- SPOT peptide array binding signal intensity (CaRvs167): 96.7
- SPOT peptide array binding signal intensity (CaRvs167-3): 1.75
- SPOT peptide array binding signal intensity (CaSho1): 691
- SPOT peptide array binding signal intensity (CaSla1-D1-D2): 982
- SPOT peptide array binding signal intensity (CaSla1-D3): 552
- SPOT peptide array binding signal intensity (ScAbp1): 74
- SPOT peptide array binding signal intensity (ScBbc1): 34
- SPOT peptide array binding signal intensity (ScBem1-D1): 88.5
- SPOT peptide array binding signal intensity (ScBzz1-D1): 48
- SPOT peptide array binding signal intensity (ScBzz1-D2): 102
- SPOT peptide array binding signal intensity (ScCyk3): 8.5
- SPOT peptide array binding signal intensity (ScFus1): 405
- SPOT peptide array binding signal intensity (ScHof1): 2
- SPOT peptide array binding signal intensity (ScHse1): 566
- SPOT peptide array binding signal intensity (ScLsb1): 56.8
- SPOT peptide array binding signal intensity (ScLsb2): 1
- SPOT peptide array binding signal intensity (ScLsb3): 350
- SPOT peptide array binding signal intensity (ScLsb4): 126
- SPOT peptide array binding signal intensity (ScMyo3): 41.5
- SPOT peptide array binding signal intensity (ScMyo5): 13
- SPOT peptide array binding signal intensity (ScNbp2): 846
- SPOT peptide array binding signal intensity (ScPex13): 586
- SPOT peptide array binding signal intensity (ScRvs167): 70.5
- SPOT peptide array binding signal intensity (ScSho1): 458
- SPOT peptide array binding signal intensity (ScSla1-D1-D2): 1260
- SPOT peptide array binding signal intensity (ScSla1-D3): 851
- SPOT peptide array binding signal intensity (SpAbp1-D1): 118
- SPOT peptide array binding signal intensity (SpBbc1): 17
- SPOT peptide array binding signal intensity (SpBzz1-D1): 573
- SPOT peptide array binding signal intensity (SpBzz1-D2): 16.8
- SPOT peptide array binding signal intensity (SpCyk3): 4
- SPOT peptide array binding signal intensity (SpHof1): 43.8
- SPOT peptide array binding signal intensity (SpHof1-2): 98
- SPOT peptide array binding signal intensity (SpHof1-3): 193
- SPOT peptide array binding signal intensity (SpHse1): 784
- SPOT peptide array binding signal intensity (SpLsb1): 15
- SPOT peptide array binding signal intensity (SpLsb4): 290
- SPOT peptide array binding signal intensity (SpMyo1): 32.5
- SPOT peptide array binding signal intensity (SpNbp2): 400
- SPOT peptide array binding signal intensity (SpPex13): 157
- SPOT peptide array binding signal intensity (SpRvs167): 34.5
- SPOT peptide array binding signal intensity (SpSla1-D1-D2): 30.5
- SPOT peptide array binding signal intensity (SpSla1-D3): 279
